Test results from PMC11995724, “Antibiotic target discovery by integrated phenotypic and activity-based profiling of electrophilic fragments” (Cell chemical biology, 2025).
Out of some 3,200 compounds screened, about 75 (2%) showed an effect of 50% or more. What follows is part of a selection rich in strong results, with near analogues and random picks from the rest.

tested on: T1, S. aureus MSSA476; set-up: species or system S. aureus MSSA476 (TSB) or V. cholerae SAD30 (LB); 384-well bacterial growth screen at 25 uM, OD600 relative to DMSO control; settings: relative growth, OD600, TSB; 25 µM; inhibitor
T1 construct: MSSA476

SMILES | % of control remaining [%]
COc1ccc(CNC(=O)CCl)cc1OC [5-O11, 2-chloro-N-[(3,4-dimethoxyphenyl)methyl]acetamide] | 81.6029
CC(C)OC(=O)c1ccc(NC(=O)C(C)Cl)cc1 (centres unmarked) [4-K08, propan-2-yl 4-(2-chloropropanamido)benzoate] | 110.148
COc1ccc(-n2c(C)cc(C(=O)CCl)c2C)cc1 [10-I12, 2-chloro-1-[1-(4-methoxyphenyl)-2,5-dimethyl-1H-pyrrol-3-yl]ethan-1-one] | 127.813
C=CC(=O)N(CC)CC(=O)N1CCCC1c1ccc(F)cc1C (centres unmarked) [2-F08, N-ethyl-N-{2-[2-(4-fluoro-2-methylphenyl)pyrrolidin-1-yl]-2-oxoethyl}prop-2-enamide] | 97.1279
CC(Cl)C(=O)NC(c1ccc(F)cc1)c1cnn(C)c1 (centres unmarked) [7-C19, 2-chloro-N-[(4-fluorophenyl)(1-methyl-1H-pyrazol-4-yl)methyl]propanamide] | 93.2496
Cn1c(-c2ccccc2)c(C(=O)CCl)c2ccccc21 [10-N04, 2-chloro-1-(1-methyl-2-phenyl-1H-indol-3-yl)ethan-1-one] | 49.0625
Cc1ccc(NC(=O)CN2CCN(C(=O)CCl)CC2)cc1.Cl [4-D16, 2-[4-(2-chloroacetyl)piperazin-1-yl]-N-(4-methylphenyl)acetamide hydrochloride] | 131.872
O=C(CCl)NCC(=O)Nc1nccs1 [5-G22, 2-chloro-N-{[(1,3-thiazol-2-yl)carbamoyl]methyl}acetamide] | 86.3388
O=CN1CCc2cc(C(=O)CCl)ccc21 [10-K20, 5-(2-chloroacetyl)-2,3-dihydro-1H-indole-1-carbaldehyde] | 102.813
COc1cc(C=C(C#N)C(=O)NC2CCCCC2)cc(Cl)c1O [8-H21, 3-(3-chloro-4-hydroxy-5-methoxyphenyl)-2-cyano-N-cyclohexylprop-2-enamide] | 104.564
O=C(CCl)N(Cc1ccccc1)c1ccccc1 [4-G13, N-benzyl-2-chloro-N-phenylacetamide] | 77.7513
O=C(CCl)N1N=C(c2cccs2)CC1c1cccs1 (centres unmarked) [4-O18, 1-[3,5-bis(thiophen-2-yl)-4,5-dihydro-1H-pyrazol-1-yl]-2-chloroethan-1-one] | 105.193
CCOc1ccc(N2C(=O)C=CC2=O)cc1 [10-A14, 1-(4-ethoxyphenyl)-2,5-dihydro-1H-pyrrole-2,5-dione] | 141.563
N#CC(=Cc1ccccc1Cl)C(=O)NCc1ccccc1 [9-F13, N-benzyl-3-(2-chlorophenyl)-2-cyanoprop-2-enamide] | 78.2022
C=CC(=O)N1CCC(C(=O)N2CCN(CC(C)C)C(=O)C2C)CC1 (centres unmarked) [2-B08, 3-methyl-1-(2-methylpropyl)-4-[1-(prop-2-enoyl)piperidine-4-carbonyl]piperazin-2-one] | 92.6023
COCC(NC(=O)C(C)Cl)c1ccccn1 (centres unmarked) [6-B13, 2-chloro-N-[2-methoxy-1-(pyridin-2-yl)ethyl]propanamide] | 95.6098
Cc1ccc(-n2c(C)cc(C(=O)CCl)c2C)cc1F [10-C06, 2-chloro-1-[1-(3-fluoro-4-methylphenyl)-2,5-dimethyl-1H-pyrrol-3-yl]ethan-1-one] | -0.3125
O=C(CCl)N1N=C(c2ccco2)CC1c1cccc(Cl)c1 (centres unmarked) [5-M17, 2-chloro-1-[5-(3-chlorophenyl)-3-(furan-2-yl)-4,5-dihydro-1H-pyrazol-1-yl]ethan-1-one] | 81.9672
COc1ccc(C2=NN(C(=O)CCl)C(c3cccc(F)c3)C2)cc1 (centres unmarked) [6-P04, 2-chloro-1-[5-(3-fluorophenyl)-3-(4-methoxyphenyl)-4,5-dihydro-1H-pyrazol-1-yl]ethan-1-one] | 145.463
O=C(CCl)NC(Cc1ccccc1)c1ccccc1F (centres unmarked) [7-N10, 2-chloro-N-[1-(2-fluorophenyl)-2-phenylethyl]acetamide] | 83.5165
C=CC(=O)NC(Cc1ccccc1)c1ccccn1 (stereo not drawn) [2-K14, N-[2-phenyl-1-(pyridin-2-yl)ethyl]prop-2-enamide] | 109.312
CC(C)CC(=O)Nc1ccc(C(=O)CCl)cc1 [10-N06, N-[4-(2-chloroacetyl)phenyl]-3-methylbutanamide] | 1.25
CS(=O)(=O)c1ccc(C(=O)CCl)cc1 [10-I13, 2-chloro-1-(4-methanesulfonylphenyl)ethan-1-one] | 83.125
N#Cc1ccc(N2C(=O)C=CC2=O)cc1 [10-B09, 4-(2,5-dioxo-2,5-dihydro-1H-pyrrol-1-yl)benzonitrile] | 133.438

SMILES | % of control remaining [%]
O=C(CCl)Nc1ccc(Oc2ccccc2)cc1 [4-J09, 2-chloro-N-(4-phenoxyphenyl)acetamide] | 73.5588
C=CC(=O)N(C)c1ccccc1C(=O)NC [2-O18, N-methyl-2-(N-methylprop-2-enamido)benzamide] | 115.231
C=CC(=O)Nc1ccc(C(=O)NC2CCN(S(C)(=O)=O)CC2)cc1 [2-M21, N-(1-methanesulfonylpiperidin-4-yl)-4-(prop-2-enamido)benzamide] | 120.801
CN(C)c1ccc(C=C(C#N)C(=O)N2CCC2)cc1 [9-A14, 2-(azetidine-1-carbonyl)-3-[4-(dimethylamino)phenyl]prop-2-enenitrile] | 86.8914
O=C1C=CC(=O)N1c1ccc(OC(F)F)cc1 [10-P11, 1-[4-(difluoromethoxy)phenyl]-2,5-dihydro-1H-pyrrole-2,5-dione] | 110.313
C=CC(=O)NCC1=NOCC1 [3-G16, N-[(4,5-dihydro-1,2-oxazol-3-yl)methyl]prop-2-enamide] | 95.7771
CCn1cc(S(=O)(=O)N2CCSSCC2)cn1 [10-N19, 5-[(1-ethyl-1H-pyrazol-4-yl)sulfonyl]-1,2,5-dithiazepane] | 97.1875
CN(CC(=O)Nc1ccccc1Cl)C(=O)CCl [4-D05, 2-chloro-N-{[(2-chlorophenyl)carbamoyl]methyl}-N-methylacetamide] | 122.344
Cc1c(C#N)c(NC(=O)CCl)n(Cc2ccco2)c1C [4-D09, 2-chloro-N-{3-cyano-1-[(furan-2-yl)methyl]-4,5-dimethyl-1H-pyrrol-2-yl}acetamide] | 96.0457
Cc1ccc(C=C(C#N)C(=O)Nc2ccccc2C(=O)O)s1 [9-K08, 2-[2-cyano-3-(5-methylthiophen-2-yl)prop-2-enamido]benzoic acid] | 38.0524
Cc1ccc(C=C(C#N)C(=O)NCc2ccco2)o1 [8-P19, 2-cyano-N-[(furan-2-yl)methyl]-3-(5-methylfuran-2-yl)prop-2-enamide] | 89.6266
Cc1ccc(C)c(NC(=O)C(C#N)=Cc2ccc3c(c2)OCCO3)c1 [8-L11, 2-cyano-3-(2,3-dihydro-1,4-benzodioxin-6-yl)-N-(2,5-dimethylphenyl)prop-2-enamide] | 108.216
C=CC(=O)Nc1ccc(S(C)(=O)=O)cc1OCC [2-C08, N-(2-ethoxy-4-methanesulfonylphenyl)prop-2-enamide] | 116.275
N#CC(C(=O)CCl)=C1NC(=O)c2ccccc2N1 [10-P14, 4-chloro-3-oxo-2-(4-oxo-1,2,3,4-tetrahydroquinazolin-2-ylidene)butanenitrile] | 93.75
Cl.O=C(CCl)NCC(c1ccccc1Cl)N1CCCC1 (centres unmarked) [6-G17, 2-chloro-N-[2-(2-chlorophenyl)-2-(pyrrolidin-1-yl)ethyl]acetamide hydrochloride] | 101.415
O=C(CCl)c1cscn1 [10-L08, 2-chloro-1-(1,3-thiazol-4-yl)ethan-1-one] | 27.8125
O=C1C=CC(=O)N1CCc1ccccc1F [10-G03, 1-[2-(2-fluorophenyl)ethyl]-2,5-dihydro-1H-pyrrole-2,5-dione] | 4.375
O=C(CCl)c1cc(Cl)ccc1Cl [10-E16, 2-chloro-1-(2,5-dichlorophenyl)ethan-1-one] | 80
N#CC(=Cc1sc2ccccc2c1Cl)C(=O)NC1CC1 [9-C18, 3-(3-chloro-1-benzothiophen-2-yl)-2-cyano-N-cyclopropylprop-2-enamide] | 110.262
CCOc1ccc(-n2c(C)cc(C(=O)CCl)c2C)cc1 [10-K08, 2-chloro-1-[1-(4-ethoxyphenyl)-2,5-dimethyl-1H-pyrrol-3-yl]ethan-1-one] | 38.75
C=CC(=O)N1CCCN(C(=O)c2ccc(OC)cc2)CC1 [3-A21, 1-[4-(4-methoxybenzoyl)-1,4-diazepan-1-yl]prop-2-en-1-one] | 128.864
O=C1C=CC(=O)N1c1ccc2ccccc2c1 [10-D07, 1-(naphthalen-2-yl)-2,5-dihydro-1H-pyrrole-2,5-dione] | 3.125
CC(C)CNC(=O)c1ccccc1NC(=O)CCl [4-E04, 2-(2-chloroacetamido)-N-(2-methylpropyl)benzamide] | 88.4231
